Drawing on PubChem BioAssay AID1345085 (National Center for Advancing Translational Sciences (NCATS), 2018), this text covers Potency for 32 molecules.

Inconclusive results are not listed. Calls of active or inactive are those of the source. Calls come from the whole dose curve; as a rule, active = well fitted cell-killing curve with a large enough effect; inconclusive = small, poorly fitted or top-dose-only effect, or effect the other way; inactive = no such curve, though single readings can be large or run the other way. *1 amine or outer side, *2 acyl side, *3 side chain or, on linkers, in order; H or OH if unused. Where a SMILES comes first, the peptide text is derived from it. Bridges are numbered along the chain shown (N, C = ends). Roman numbers before positions name the chains, in order. [ ]: non-standard residue; d: D form. Actinocin(9to1) = Cc1c2oc3c(C)ccc(C(=O)[*:1])c3nc-2c(C(=O)[*:2])c(N)c1=O; NMeV = CN[C@H](C(=O)O)C(C)C; Sar = CNCC(=O)O

The assay deals with Tov-21-G. In words: Confirmatory qHTS for gynecologic anti-cancer compounds from libraries of approved drugs and bioactive compounds. Note: nearly all actives have a fitted effect of over 55% in size. The following applies: gynecologic cancer cell panel viability, ATPlite luminescence, 48 h; series mostly up to 57.7 µM. Put shortly:
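1,000 cells/well; 16 h pre-incubation 37 C, 5% CO2; pin-transferred cpd in DMSO, 11 conc (1:3), 57.5 uM–0.977 nM; 48 h; ATPlite, 15 min RT; luminescence → IC50.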
Potency is the fitted concentration of half-maximal effect.

`Cc1ccc(-n2[nH]c(C)c(N=Nc3cccc(-c4cccc(C(=O)O)c4)c3O)c2=O)cc1C`: the Potency entry was “inactive”.
Turning to `O=C1NC(=O)C(c2cnc3ccccn23)=C1c1cn2c3c(cccc13)CN(C(=O)N1CCOCC1)CC2`, the Potency was 0.544 µM (active).
In the case of `CCN(CC)CCOc1ccc(/C(=C(\Cl)c2ccccc2)c2ccccc2)cc1`, the Potency was 126 µM (active).
As for `COc1cc(N2CCC(N(C)C)CC2)ccc1Nc1ncc(Cl)c(Nc2ccccc2P(C)(C)=O)n1`, the Potency was 1.72 µM (active).
As for `Cc1c2oc3c(C)ccc(C(=O)N[C@@H]4C(=O)N[C@H](C(C)C)C(=O)N5CCC[C@H]5C(=O)N(C)CC(=O)N(C)[C@@H](C(C)C)C(=O)O[C@@H]4C)c3nc-2c(C(=O)N[C@@H]2C(=O)N[C@H](C(C)C)C(=O)N3CCC[C@H]3C(=O)N(C)CC(=O)N(C)[C@@H](C(C)C)C(=O)O[C@@H]2C)c(N)c1=O` (I: T[dV]P[Sar][NMeV] / II: T[dV]P[Sar][NMeV]; ester I:1-I:C, II:1-II:C; linker I:N-II:N via Actinocin(9to1)), the figure is 0.685 µM (active); as for `CCCC(Nc1nc(-c2ccc(NC(=O)NCC)c(OC)c2)ncc1C)c1cccnc1` (configuration not stated), 0.0306 µM (active); as for `COc1ccc(OC)c(-c2nnc3ccc(-c4ccc(OC)c(O[C@@H]5CCOC5)c4)nn23)c1`, “inactive”.
Take `Nc1ccn([C@@H]2O[C@H](CO)[C@@H](O)C2(F)F)c(=O)n1`: the Potency is 6.11 µM (active).
As to `COc1cc2c(cc1-c1c(C)noc1C)ncc1[nH]c(=O)n(C(C)c3ccccn3)c12` (configuration not stated), the Potency was 6.85 µM (active).
In the case of `COc1cc2c(NC3CCN(C(C)C)CC3)nc(C3CCCCC3)nc2cc1OCCCN1CCCC1`, the Potency is 10.9 µM (active).
With `O=C(CCCCCCC(=O)Nc1ccccc1)NO`, the Potency is 4.85 µM (active).
In the case of `Nc1ccc(C(=O)Nc2cccc(-c3nc(N4CCOCC4)c4oc5ncccc5c4n3)c2)cn1`, the Potency was 6.11 µM (active).
Take `Cc1c(NC(=O)OCC2COCCN2)cn2ncnc(Nc3ccc4c(cnn4Cc4cccc(F)c4)c3)c12` (configuration not stated): the Potency is 3.06 µM (active).
As for `C=CC(=O)Nc1cccc(Oc2nc(Nc3ccc(N4CCN(C)CC4)cc3)ncc2Cl)c1`, the Potency was 3.85 µM (active).
`Cc1cc(CN2CCN(c3c(Br)cnc4nc(-c5ccc(N6CCN(C)CC6)cc5)[nH]c34)CC2)no1`: the Potency was 24.3 µM (active).
Consider `CNC1CCC(N(Cc2cccc(-c3ccncc3)c2)C(=O)c2sc3ccccc3c2Cl)CC1` (configuration not stated), for which the Potency was 19.3 µM (active).
`Cc1ccc(C(=O)Nc2ccc(CN3CCN(C)CC3)c(C(F)(F)F)c2)cc1C#Cc1cnc2[nH]ncc2c1`: the Potency was 0.0273 µM (active).
For `NCCOc1cc(C(=O)Nc2cc(OCCN)c3ccccc3n2)nc(C(=O)Nc2cc(OCCN)c3ccccc3n2)c1`, the Potency was 24.3 µM (active).
`O=C(NOC[C@H](O)CO)c1ccc(F)c(F)c1Nc1ccc(I)cc1F`: the Potency is 1.72 µM (active).
With `Nc1ccccc1NC(=O)c1ccc(CNc2nccc(-c3cccnc3)n2)cc1`, the Potency was 2.43 µM (active).
`CC[C@@]1(O)C(=O)OCc2c1cc1n(c2=O)Cc2c-1nc1ccccc1c2/C=N/OC(C)(C)C`: the Potency is 0.611 µM (active).
Turning to `COc1cc2c(Nc3ccc(NC(=O)c4ccccc4)cc3)ncnc2cc1OCCCN1CCOCC1`, the Potency was 19.3 µM (active).
Turning to `COC(C)(C)CCn1nc(Nc2c(C)cccc2C)c2cnc(Nc3ccc(OCCN4CCCC4)c(F)c3)nc21`, the Potency was 1.37 µM (active).
On to `COc1cc(-c2nn(C3CCC(N4CCN(C(C)=O)CC4)CC3)c3ncnc(N)c23)ccc1NC(=O)c1cc2ccccc2n1C` (configuration not stated), for which the Potency is 1.09 µM (active).
As to `O=C(/C=C/c1cccc(S(=O)(=O)Nc2ccccc2)c1)NO`, the Potency is 4.73 µM (active).
Take `CCn1cc(-c2ccnc3[nH]c(-c4cccc(CN(C)C)c4)cc23)c(-c2ccc(NC(=O)N(C)C)cc2)n1`: the Potency is 7.49 µM (active).
Consider `COc1cc(Nc2c(C#N)cnc3cc(OCCCN4CCN(C)CC4)c(OC)cc23)c(Cl)cc1Cl`, for which the Potency was 1.72 µM (active).
Regarding `Cc1nc(NC(=O)N2CCCC2C(N)=O)sc1-c1ccnc(C(C)(C)C(F)(F)F)c1` (configuration not stated), the Potency was 10.9 µM (active).
Take `NS(=O)(=O)c1ccc(Nc2nc(OCC3CCCCC3)c3[nH]cnc3n2)cc1`: the Potency result is “inactive”.
On to `Cc1nc(Nc2n[nH]c3c2CN(C(=O)NC(CN(C)C)c2ccccc2)C3(C)C)c2sccc2n1` (configuration not stated), for which the Potency is 2.43 µM (active).
`CNC(=O)c1ccccc1Sc1ccc2c(/C=C/c3ccccn3)n[nH]c2c1`: the Potency is 10.9 µM (active).
Consider `Cc1cnc(Nc2cccc(CN3CCOCC3)c2)nc1Nc1cccc(S(=O)(=O)NC(C)(C)C)c1`, for which the Potency is 3.06 µM (active).
